# Experiments:
# [1] = biological target: T1, Ephrin type-B receptor 1 (Homo sapiens) (UniProt P54762); settings: at 10 µM
# T1 sequence (whole entry): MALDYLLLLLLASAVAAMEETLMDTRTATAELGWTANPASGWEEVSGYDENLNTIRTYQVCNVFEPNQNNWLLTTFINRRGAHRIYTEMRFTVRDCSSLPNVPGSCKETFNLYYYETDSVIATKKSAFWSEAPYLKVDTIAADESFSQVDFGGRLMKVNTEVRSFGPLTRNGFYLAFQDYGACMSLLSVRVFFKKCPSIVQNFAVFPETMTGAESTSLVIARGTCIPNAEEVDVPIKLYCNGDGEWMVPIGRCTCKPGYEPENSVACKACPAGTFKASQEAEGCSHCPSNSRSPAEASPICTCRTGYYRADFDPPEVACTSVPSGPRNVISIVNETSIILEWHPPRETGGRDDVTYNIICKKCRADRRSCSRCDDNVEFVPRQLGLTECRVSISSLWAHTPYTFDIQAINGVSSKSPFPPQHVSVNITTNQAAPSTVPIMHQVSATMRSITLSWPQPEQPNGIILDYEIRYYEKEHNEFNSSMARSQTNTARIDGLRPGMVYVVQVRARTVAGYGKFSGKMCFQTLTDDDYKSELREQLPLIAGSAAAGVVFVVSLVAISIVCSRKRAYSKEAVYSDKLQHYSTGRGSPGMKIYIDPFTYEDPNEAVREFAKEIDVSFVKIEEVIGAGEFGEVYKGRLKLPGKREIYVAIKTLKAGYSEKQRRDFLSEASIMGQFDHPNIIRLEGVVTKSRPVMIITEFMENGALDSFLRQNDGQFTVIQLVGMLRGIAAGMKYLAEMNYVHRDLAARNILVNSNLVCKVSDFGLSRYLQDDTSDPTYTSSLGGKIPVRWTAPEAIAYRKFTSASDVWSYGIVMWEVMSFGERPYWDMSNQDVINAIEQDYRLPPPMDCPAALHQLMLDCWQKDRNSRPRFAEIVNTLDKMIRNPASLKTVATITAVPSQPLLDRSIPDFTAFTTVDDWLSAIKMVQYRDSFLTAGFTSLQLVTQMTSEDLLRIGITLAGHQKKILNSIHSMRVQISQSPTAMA
# [2] = biological target: T2, Ephrin type-B receptor 2 (Homo sapiens) (UniProt P29323); settings: at 1 µM
# T2 sequence (whole entry): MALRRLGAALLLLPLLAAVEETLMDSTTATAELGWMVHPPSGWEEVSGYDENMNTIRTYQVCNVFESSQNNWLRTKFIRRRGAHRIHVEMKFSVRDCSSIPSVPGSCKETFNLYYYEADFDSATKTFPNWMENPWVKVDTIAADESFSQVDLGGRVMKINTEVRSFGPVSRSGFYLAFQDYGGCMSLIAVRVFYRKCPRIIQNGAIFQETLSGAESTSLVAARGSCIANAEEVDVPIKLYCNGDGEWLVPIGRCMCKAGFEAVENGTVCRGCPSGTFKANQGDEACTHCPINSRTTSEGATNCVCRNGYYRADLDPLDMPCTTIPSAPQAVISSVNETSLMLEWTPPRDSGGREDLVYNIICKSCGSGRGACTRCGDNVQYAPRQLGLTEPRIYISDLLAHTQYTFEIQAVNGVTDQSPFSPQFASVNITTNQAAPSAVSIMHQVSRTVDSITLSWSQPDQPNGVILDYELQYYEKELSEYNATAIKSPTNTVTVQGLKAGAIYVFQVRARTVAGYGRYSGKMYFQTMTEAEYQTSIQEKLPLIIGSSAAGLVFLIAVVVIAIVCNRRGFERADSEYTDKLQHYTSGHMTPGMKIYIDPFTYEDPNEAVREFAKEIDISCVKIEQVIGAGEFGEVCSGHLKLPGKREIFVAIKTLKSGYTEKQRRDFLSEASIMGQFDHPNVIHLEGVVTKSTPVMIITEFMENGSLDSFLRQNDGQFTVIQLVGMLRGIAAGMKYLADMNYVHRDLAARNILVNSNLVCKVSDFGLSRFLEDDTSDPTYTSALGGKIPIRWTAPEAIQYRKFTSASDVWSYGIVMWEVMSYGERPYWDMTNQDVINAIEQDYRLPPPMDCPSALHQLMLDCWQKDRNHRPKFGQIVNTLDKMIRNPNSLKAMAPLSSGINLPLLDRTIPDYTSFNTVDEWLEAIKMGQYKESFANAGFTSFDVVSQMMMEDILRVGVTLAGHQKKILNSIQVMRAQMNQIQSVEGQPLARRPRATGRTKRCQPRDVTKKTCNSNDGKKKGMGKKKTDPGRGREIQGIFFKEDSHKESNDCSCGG
# [3] = biological target: T2, Ephrin type-B receptor 2 (Homo sapiens); settings: at 10 µM
# [4] = biological target: T3, Ephrin type-B receptor 3 (Homo sapiens) (UniProt P54753); settings: at 1 µM
# T3 sequence (whole entry): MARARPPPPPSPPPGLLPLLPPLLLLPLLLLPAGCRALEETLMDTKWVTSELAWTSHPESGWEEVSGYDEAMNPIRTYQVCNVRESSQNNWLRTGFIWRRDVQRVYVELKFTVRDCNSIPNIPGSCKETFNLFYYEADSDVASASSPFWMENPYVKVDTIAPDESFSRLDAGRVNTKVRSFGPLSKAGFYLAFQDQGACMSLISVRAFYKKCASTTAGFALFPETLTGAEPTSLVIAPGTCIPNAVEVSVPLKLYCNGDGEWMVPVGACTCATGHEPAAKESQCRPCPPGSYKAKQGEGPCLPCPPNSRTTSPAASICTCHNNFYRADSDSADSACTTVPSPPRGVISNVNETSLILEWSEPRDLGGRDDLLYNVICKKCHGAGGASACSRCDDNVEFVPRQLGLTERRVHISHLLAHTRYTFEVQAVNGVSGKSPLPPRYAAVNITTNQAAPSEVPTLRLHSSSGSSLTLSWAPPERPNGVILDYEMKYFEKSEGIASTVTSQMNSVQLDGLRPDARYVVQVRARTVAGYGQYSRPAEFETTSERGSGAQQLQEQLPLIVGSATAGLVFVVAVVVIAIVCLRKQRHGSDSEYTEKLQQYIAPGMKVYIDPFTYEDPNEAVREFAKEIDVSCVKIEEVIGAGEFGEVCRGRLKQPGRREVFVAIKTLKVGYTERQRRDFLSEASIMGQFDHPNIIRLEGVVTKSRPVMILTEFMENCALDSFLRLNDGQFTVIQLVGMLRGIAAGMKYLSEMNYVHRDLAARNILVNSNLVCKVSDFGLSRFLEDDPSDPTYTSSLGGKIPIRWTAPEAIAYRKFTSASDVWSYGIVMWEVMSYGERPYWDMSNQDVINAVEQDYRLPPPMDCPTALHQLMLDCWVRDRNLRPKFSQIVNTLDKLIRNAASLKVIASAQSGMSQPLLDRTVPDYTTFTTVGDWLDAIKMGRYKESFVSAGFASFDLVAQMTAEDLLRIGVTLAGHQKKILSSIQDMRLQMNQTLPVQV
# [5] = biological target: T3, Ephrin type-B receptor 3 (Homo sapiens); settings: at 10 µM
# [6] = biological target: T4, Ephrin type-B receptor 4 (Homo sapiens) (UniProt P54760); settings: at 1 µM
# T4 sequence (whole entry): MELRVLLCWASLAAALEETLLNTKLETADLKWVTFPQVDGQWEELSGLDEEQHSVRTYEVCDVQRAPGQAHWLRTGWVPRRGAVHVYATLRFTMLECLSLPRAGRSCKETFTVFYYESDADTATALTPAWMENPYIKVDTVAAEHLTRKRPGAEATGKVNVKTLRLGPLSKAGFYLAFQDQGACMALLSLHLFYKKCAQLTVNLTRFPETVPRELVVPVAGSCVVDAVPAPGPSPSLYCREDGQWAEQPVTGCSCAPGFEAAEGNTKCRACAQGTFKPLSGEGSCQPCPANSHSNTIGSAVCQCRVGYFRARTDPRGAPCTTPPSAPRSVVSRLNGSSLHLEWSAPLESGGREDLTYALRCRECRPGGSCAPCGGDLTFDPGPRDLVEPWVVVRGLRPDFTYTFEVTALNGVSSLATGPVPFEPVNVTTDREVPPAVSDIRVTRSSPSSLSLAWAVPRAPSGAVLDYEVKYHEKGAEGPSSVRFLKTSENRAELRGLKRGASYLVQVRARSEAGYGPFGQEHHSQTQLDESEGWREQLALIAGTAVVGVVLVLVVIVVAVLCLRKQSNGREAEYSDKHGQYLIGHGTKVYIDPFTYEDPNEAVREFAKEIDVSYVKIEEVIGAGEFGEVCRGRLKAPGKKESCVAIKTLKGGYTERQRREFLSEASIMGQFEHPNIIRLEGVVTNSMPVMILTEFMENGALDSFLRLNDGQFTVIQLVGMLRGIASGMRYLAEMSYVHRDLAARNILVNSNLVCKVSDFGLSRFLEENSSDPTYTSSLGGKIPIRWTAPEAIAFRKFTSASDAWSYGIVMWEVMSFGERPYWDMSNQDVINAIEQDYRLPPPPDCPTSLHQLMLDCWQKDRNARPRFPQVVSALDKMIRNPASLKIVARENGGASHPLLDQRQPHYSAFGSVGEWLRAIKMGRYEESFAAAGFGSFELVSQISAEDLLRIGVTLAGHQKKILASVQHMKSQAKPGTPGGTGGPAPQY
# [7] = biological target: T4, Ephrin type-B receptor 4 (Homo sapiens); settings: at 10 µM
# [8] = biological target: Receptor tyrosine-protein kinase erbB-4 (Homo sapiens) (UniProt Q15303); settings: at 1 µM
# Chain of Receptor tyrosine-protein kinase erbB-4 (Homo sapiens) (Q15303 whole entry): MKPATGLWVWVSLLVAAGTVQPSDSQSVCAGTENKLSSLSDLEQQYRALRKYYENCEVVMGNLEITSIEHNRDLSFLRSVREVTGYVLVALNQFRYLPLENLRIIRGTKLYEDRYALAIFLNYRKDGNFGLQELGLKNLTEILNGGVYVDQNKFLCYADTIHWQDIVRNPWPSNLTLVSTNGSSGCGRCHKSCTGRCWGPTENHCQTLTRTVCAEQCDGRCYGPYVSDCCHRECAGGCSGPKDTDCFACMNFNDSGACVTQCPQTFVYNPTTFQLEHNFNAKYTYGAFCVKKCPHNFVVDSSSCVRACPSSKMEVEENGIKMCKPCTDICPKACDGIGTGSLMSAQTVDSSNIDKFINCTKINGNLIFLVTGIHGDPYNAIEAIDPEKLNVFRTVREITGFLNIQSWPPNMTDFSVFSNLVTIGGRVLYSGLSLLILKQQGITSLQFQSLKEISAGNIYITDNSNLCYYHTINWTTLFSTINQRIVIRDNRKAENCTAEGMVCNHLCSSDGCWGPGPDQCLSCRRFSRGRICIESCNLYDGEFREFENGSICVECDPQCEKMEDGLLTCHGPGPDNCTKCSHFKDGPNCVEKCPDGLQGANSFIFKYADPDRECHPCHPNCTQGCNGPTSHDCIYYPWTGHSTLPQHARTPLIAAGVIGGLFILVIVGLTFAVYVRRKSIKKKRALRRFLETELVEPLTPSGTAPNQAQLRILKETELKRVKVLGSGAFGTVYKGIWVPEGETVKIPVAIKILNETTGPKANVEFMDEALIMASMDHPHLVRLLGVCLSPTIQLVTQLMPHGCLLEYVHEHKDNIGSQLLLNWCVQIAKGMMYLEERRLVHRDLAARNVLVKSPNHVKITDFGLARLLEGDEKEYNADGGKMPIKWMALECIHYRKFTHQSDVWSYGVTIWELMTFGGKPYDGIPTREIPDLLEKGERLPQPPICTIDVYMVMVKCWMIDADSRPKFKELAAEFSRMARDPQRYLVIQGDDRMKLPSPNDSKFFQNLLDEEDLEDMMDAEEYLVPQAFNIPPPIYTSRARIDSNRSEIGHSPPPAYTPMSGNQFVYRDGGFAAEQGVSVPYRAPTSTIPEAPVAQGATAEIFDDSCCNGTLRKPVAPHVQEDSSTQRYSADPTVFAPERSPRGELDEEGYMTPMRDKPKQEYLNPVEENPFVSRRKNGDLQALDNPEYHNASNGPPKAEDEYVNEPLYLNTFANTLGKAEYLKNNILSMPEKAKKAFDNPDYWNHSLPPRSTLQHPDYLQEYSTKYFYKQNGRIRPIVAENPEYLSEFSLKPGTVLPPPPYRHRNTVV
# [9] = biological target: Receptor tyrosine-protein kinase erbB-4 (Homo sapiens) (UniProt Q15303); settings: at 10 µM
# [10] = biological target: Focal adhesion kinase 1 (Homo sapiens) (UniProt Q05397); settings: at 1 µM
# Chain of Focal adhesion kinase 1 (Homo sapiens) (Q05397 2-1052 limits assumed): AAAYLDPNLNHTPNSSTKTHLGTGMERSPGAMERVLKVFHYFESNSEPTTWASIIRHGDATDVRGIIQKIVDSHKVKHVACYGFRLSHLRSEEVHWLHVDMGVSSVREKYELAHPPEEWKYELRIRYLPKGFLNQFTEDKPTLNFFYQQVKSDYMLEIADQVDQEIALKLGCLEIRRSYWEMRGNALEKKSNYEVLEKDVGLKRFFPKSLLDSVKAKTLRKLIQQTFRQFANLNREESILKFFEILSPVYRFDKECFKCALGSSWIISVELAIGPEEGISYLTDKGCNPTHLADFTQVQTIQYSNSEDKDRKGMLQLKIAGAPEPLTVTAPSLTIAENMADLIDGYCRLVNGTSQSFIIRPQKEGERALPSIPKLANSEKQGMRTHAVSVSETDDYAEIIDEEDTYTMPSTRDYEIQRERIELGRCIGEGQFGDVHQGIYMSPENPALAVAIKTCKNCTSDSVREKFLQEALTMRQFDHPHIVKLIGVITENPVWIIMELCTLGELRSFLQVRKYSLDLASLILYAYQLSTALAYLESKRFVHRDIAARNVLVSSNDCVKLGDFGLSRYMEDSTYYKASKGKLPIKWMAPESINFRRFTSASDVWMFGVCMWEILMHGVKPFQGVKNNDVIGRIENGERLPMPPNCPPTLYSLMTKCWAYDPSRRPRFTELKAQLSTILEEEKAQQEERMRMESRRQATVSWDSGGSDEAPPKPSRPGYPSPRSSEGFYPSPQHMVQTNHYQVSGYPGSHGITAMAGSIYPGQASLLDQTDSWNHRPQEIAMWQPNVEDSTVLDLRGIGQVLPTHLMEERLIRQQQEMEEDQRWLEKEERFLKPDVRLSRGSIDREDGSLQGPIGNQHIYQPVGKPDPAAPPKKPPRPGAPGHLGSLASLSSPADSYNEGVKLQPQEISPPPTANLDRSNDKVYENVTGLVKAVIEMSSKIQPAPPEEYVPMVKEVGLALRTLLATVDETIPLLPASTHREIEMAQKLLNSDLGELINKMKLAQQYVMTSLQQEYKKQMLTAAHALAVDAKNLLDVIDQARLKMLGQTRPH
# [11] = biological target: Focal adhesion kinase 1 (Homo sapiens) (UniProt Q05397); settings: at 10 µM
# [12] = biological target: Fibroblast growth factor receptor 1 (Homo sapiens) (UniProt P11362); settings: at 1 µM
# [13] = biological target: Fibroblast growth factor receptor 1 (Homo sapiens) (UniProt P11362); settings: at 10 µM
# [14] = biological target: Fibroblast growth factor receptor 2 (Homo sapiens) (UniProt P21802); settings: at 1 µM
# Chain of Fibroblast growth factor receptor 2 (Homo sapiens) (P21802 22-821 limits assumed): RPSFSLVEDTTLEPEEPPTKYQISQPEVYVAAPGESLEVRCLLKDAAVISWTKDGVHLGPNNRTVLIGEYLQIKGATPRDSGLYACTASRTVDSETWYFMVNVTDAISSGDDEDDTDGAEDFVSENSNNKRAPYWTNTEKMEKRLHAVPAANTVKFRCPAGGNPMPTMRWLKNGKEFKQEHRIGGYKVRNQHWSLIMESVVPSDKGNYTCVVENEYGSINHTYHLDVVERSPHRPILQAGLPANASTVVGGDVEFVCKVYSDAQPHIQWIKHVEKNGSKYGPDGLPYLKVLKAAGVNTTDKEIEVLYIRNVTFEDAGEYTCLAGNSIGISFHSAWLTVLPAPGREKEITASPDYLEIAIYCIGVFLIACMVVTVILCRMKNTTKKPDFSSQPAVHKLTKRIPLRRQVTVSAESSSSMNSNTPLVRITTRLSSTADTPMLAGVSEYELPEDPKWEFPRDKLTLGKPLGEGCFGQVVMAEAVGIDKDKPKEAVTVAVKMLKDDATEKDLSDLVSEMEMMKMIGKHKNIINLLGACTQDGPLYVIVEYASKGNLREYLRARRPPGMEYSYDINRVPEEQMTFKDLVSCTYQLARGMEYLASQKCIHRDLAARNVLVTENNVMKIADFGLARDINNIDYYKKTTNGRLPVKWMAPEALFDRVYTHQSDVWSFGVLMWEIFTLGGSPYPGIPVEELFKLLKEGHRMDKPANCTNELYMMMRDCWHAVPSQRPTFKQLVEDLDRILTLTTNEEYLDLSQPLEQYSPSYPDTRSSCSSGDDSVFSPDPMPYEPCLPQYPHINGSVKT
# [15] = biological target: Fibroblast growth factor receptor 2 (Homo sapiens) (UniProt P21802); settings: at 10 µM
# [16] = biological target: Fibroblast growth factor receptor 3 (Homo sapiens) (UniProt P22607); settings: at 1 µM
# Chain of Fibroblast growth factor receptor 3 (Homo sapiens) (P22607 23-806 limits assumed): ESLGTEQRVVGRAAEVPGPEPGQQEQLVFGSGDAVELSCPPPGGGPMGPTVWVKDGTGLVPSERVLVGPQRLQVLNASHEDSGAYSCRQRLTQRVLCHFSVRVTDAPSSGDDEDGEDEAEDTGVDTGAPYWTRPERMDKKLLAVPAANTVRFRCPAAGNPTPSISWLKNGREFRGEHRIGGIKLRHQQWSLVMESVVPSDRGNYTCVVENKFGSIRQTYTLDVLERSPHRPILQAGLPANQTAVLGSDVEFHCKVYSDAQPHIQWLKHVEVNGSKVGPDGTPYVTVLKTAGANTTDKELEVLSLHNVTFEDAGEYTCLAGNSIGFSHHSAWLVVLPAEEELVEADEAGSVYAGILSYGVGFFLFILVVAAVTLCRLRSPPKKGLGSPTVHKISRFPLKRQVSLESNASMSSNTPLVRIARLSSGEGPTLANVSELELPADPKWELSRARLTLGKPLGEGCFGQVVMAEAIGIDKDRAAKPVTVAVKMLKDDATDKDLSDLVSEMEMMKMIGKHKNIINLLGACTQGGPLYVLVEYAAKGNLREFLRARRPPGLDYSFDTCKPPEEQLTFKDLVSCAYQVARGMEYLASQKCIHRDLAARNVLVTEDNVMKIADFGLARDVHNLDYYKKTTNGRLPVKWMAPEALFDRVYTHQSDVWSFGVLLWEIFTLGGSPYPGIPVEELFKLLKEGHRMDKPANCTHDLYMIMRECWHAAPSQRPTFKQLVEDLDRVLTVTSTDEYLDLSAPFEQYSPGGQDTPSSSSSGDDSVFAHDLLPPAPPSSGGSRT
# [17] = biological target: Fibroblast growth factor receptor 3 (Homo sapiens) (UniProt P22607); settings: at 10 µM
# [18] = biological target: Fibroblast growth factor receptor 4 (Homo sapiens) (UniProt P22455); settings: at 1 µM
# [19] = biological target: Fibroblast growth factor receptor 4 (Homo sapiens) (UniProt P22455); settings: at 10 µM
# [20] = biological target: Tyrosine-protein kinase Fer (Homo sapiens) (UniProt P16591); settings: at 1 µM
# Chain of Tyrosine-protein kinase Fer (Homo sapiens) (P16591 whole entry, looked up): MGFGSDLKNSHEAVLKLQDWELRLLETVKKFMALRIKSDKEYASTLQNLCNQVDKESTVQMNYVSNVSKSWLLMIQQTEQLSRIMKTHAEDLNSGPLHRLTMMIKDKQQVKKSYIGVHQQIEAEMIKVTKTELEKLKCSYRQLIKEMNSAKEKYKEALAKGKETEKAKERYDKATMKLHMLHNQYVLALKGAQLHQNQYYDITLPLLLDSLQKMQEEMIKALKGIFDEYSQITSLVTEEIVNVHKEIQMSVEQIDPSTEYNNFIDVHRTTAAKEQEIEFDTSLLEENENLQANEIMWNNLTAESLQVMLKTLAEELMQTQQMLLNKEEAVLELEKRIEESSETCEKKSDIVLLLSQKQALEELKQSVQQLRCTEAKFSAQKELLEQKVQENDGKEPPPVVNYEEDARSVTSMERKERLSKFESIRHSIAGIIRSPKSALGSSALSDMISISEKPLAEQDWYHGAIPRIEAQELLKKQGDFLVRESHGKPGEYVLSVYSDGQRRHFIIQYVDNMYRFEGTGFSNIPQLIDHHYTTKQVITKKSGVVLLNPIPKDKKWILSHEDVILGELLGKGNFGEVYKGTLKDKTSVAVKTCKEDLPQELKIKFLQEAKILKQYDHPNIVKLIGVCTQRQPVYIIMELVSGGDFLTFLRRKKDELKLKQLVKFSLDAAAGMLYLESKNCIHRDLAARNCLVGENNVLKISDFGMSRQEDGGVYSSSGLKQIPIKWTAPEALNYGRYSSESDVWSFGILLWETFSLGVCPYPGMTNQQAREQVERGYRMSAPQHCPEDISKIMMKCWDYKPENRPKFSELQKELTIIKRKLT
SMILES,residual activity [1],residual activity [2],residual activity [3],residual activity [4],residual activity [5],residual activity [6],residual activity [7],residual activity [8],residual activity [9],residual activity [10],residual activity [11],residual activity [12],residual activity [13],residual activity [14],residual activity [15],residual activity [16],residual activity [17],residual activity [18],residual activity [19],residual activity [20]
O=[N+]([O-])c1ccc(-c2nc(-c3ccc(F)cc3)c(-c3ccncc3)[nH]2)cc1,94%,111%,109%,126% (inactive),82%,89%,76%,76%,75%,107%,102%,102%,82%,112%,99%,109%,99%,122%,92%,100%
CNc1cc2c(Nc3cccc(Br)c3)ncnc2cn1,62%,94%,62%,95% (inactive),120%,63%,13%,42%,31%,107%,82%,102%,66%,89%,88%,90%,100%,109%,86%,105%
O=C(Nc1cccc(Nc2nccc(Nc3cccc(C(F)(F)F)c3)n2)c1)C1CC1,7%,93%,26%,106% (inactive),113%,109%,10%,98%,96%,51%,10%,69%,8%,99%,37%,83%,91%,108%,63%,124%
Ic1cccc(CSc2nnc(-c3ccncc3)o2)c1,84%,106%,109%,104% (inactive),101%,84%,84%,94%,91%,96%,90%,98%,71%,99%,82%,106%,93%,112%,98%,93%
COc1cc2ncnc(Nc3ccc(O)c(Br)c3)c2cc1OC,10%,65%,1%,99% (inactive),123%,19%,0%,16%,-1%,106%,64%,58%,24%,94%,67%,109%,67%,126%,101%,105%
CC(C)n1cnc2c(NCc3ccccc3)nc(NCCCO)nc21,79%,111%,115%,121% (inactive),104%,100%,88%,52%,45%,97%,57%,104%,65%,111%,87%,111%,93%,104%,81%,102%
